# Source: the supplement of paper PMC8047044
# Where “and” joins values, the source holds several entries; their conditions need not be identical. Identical values can stand only once.
# Experiments:
# [1] = test system: Neuro-2a; assay: neurite formation score, plate-normalized to DMSO control mean 5.04 (score (0-8 scale)); higher = more or longer neurites; conditions: 1 µM
# Procedure: (§1)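 Neuro-2a mouse neuroblastoma cells in PLL-coated 96-well plates were pre-treated for 1 h in DMEM(+) with each kinase inhibitor at 1 µM, then switched to serum-free DMEM(-) with inhibitor to induce neurite outgrowth and fixed about 2-3 h later. Three blinded observers scored neurite formation from 0 (no neurites) to 8 (long neurites on almost all cells).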
# [2] = test system: Neuro-2a; assay: as above; conditions: 0.1 µM
# Procedure: as §1, with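 “at 0.1” for “at 1”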
Compound,neurite formation score [1],neurite formation score [2]
COc1cc2nccc(Oc3ccc(NC(=O)Nc4ccc(F)cc4F)c(F)c3)c2cc1OC,5.24,4.38
Nc1nccc(Oc2ccc(NC(=O)c3c[nH]cc(-c4ccc(F)cc4)c3=O)cc2F)c1Cl,3.96,4.92
c1ccc2c(-c3cnn4cc(-c5ccc(N6CCNCC6)cc5)cnc34)ccnc2c1,5.14 and 4.47,2.42 and 4.42
CCN1C(=CC(C)=O)Sc2ccc(OC)cc21,4.96,4.92
O=C1c2ccc(Nc3ccc(F)cc3F)cc2CCc2ccc(OC[C@H](O)CO)cc21 [Skepinone-L],5.02,5.25
Cc1cc(C)c(/C=C2\C(=O)Nc3ccccc32)[nH]1,–,5.25
C[C@H](Nc1ncnc2nc[nH]c12)c1cc2cccc(Cl)c2c(=O)n1-c1ccccc1,2.91,5.04
O=C(O)c1ccc(Nc2ncc3c(n2)-c2ccc(Cl)cc2C(c2c(F)cccc2F)=NC3)cc1,3.47,2.76
CC(C)(O)CC(=O)NCCn1ccc2ncnc(Nc3ccc(Oc4cccc(C(F)(F)F)c4)c(Cl)c3)c21,5.14,4.42
Cc1cnc(NC(=O)Nc2cc(Br)c(C)cc2OC[C@@H]2CNCCO2)cn1,4.96,4.58
CC(C)N(CCC(=O)c1ccc2ccccc2c1)Cc1ccccc1,5.02,4.92
CN1CCN(c2ccc3nc(-c4c(N)c5c(F)cccc5[nH]c4=O)[nH]c3c2)CC1 [Dovitinib Dilactic acid],4.96,4.92
C[C@@H](Oc1cc(-c2cnn(C3CCNCC3)c2)cnc1N)c1c(Cl)ccc(F)c1Cl [(R)-Crizotinib],4.91,4.71
Cc1ccc(S(=O)(=O)Nc2nc3ccccc3nc2Nc2ccc3nsnc3c2)cc1,4.14,4.09
CCOc1ccc(Nc2ccc(/C(=C3C=C/C(=[N+](/CC)Cc4cccc(S(=O)(=O)[O-])c4)C=C/3C)c3ccc(N(CC)Cc4cccc(S(=O)(=O)O)c4)cc3C)cc2)cc1 [Brilliant Blue G],5.21,2.08
N=C(N)NCCC(=O)O [3-Guanidinopropionic Acid],5.21,4.75
CNC(=O)c1cc(Oc2ccc(NC(=O)Nc3ccc(Cl)c(C(F)(F)F)c3)cc2)ccn1 [Sorafenib],–,4.71
COc1cc2ncnc(Nc3cccc(Cl)c3F)c2cc1OC(=O)N1CCN(C)C[C@H]1C,–,4.75
CCN1CCN(c2ccc(Nc3cc(N(C)C(=O)Nc4c(Cl)c(OC)cc(OC)c4Cl)ncn3)cc2)CC1,3.8,4.09
CCN(CC)CCCCNc1ncc2cc(-c3cc(OC)cc(OC)c3)c(NC(=O)NC(C)(C)C)nc2n1,–,5.21
CCS(=O)(=O)N1CCN(c2ccc(Nc3ncc(C(N)=O)c(NC4CC4)n3)cc2)CC1,4.54,5.08
Cc1nc(NC(=O)N2CCC[C@H]2C(N)=O)sc1-c1csc(C(C)(C)C)n1,4.57,5.21
Cn1cc(C2=C(c3ccc(Cl)cc3Cl)C(=O)NC2=O)c2ccccc21,4.14,4.76
CO[C@@H](C(=O)N1Cc2[nH]nc(NC(=O)c3ccc(N4CCN(C)CC4)cc3)c2C1)c1ccccc1,3.69,4.58
COCCOc1ccc2c(c1)ncn2-c1ccc2cccc(N3CCC(N)CC3)c2n1,4.88,5.08
Brc1c(Br)c(Br)c2n[nH]nc2c1Br,5.47,5.09
CCN(CC)CCCC(C)Nc1nc(C)cc(Nc2ccc3nc(C)cc(N)c3c2)n1 (centres undefined),4.91,5.38
N[C@@H]1CCCN(c2c(/C=C3\SC(=O)NC3=O)cccc2-c2ccccc2)C1,5.36,5.25
CN1CCN(c2cccc(Nc3nc4c(-c5ccc(S(C)(=O)=O)cc5)cccn4n3)c2)CC1,4.69,4.25
